Compound activity: PubChem BioAssay, Bradner/Qi Labs at DFCI
This is one part of a sample in which hits are shown more often than they occur.
CBX7 inh = CBX7 inhibition, primary AlphaScreen; O95931; hit rate 1.1% among 66,000; AlphaScreen His6-CBX7 / biotin-H3K27me3 peptide binding; hits give low values; normalised signal (fraction of DMSO) (test concentration not listed); in the data active = normalised signal below about 0.5
Target sequence (O95931 whole entry, looked up): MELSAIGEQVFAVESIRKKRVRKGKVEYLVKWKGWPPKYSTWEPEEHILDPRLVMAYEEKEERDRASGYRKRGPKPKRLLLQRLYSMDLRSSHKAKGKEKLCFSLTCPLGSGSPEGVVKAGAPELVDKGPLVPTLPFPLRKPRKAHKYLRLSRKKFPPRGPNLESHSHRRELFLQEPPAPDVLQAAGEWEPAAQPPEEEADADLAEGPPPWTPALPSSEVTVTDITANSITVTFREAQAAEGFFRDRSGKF
* = called active by the depositor.

SMILES	CBX7 inh
Cc1ccc(C)c(Cc2c(C)nc3c(C(=O)N4CCc5ccccc5C4)cnn3c2C)c1	0.931
COc1ccc(-c2nnc(NC(=O)c3ccc(S(=O)(=O)N4CCCC(C)C4)cc3)o2)cc1 (centres undefined)	0.726
CCOC(=O)c1[nH]cnc1C(=O)Nc1ccccc1	1.04
COc1ccc(-c2nc3cnccn3c2NC2CCCCC2)cc1	1.32
CCC(=O)N1CCc2cc(S(=O)(=O)NC(C(=O)Nc3ccc(OC)cc3)C(C)C)ccc21 (centres undefined)	0.921
CCC(=O)Nc1nc(C)c(-c2csc(Nc3ncccn3)n2)s1	1.08
CC1CN(S(=O)(=O)c2ccc(C(=O)Nc3nc(-c4ccccn4)cs3)cc2)CC(C)O1 (centres undefined)	0.307*
O=C(Nc1ccccc1)c1cccnc1Nc1cccc(C(F)(F)F)c1	1.05
CC1CN(C(C)(C)C)CCC1(O)c1ccccc1 (centres undefined)	1.06
CC(C(=O)NC1CCCC1)C1Sc2ccccc2NC1=O (centres undefined)	1.01
O=C(Nc1ccc(F)cc1)C(Cc1ccccc1)NS(=O)(=O)c1cccc2cccnc12 (centres undefined)	1.13
OC(COc1ccccc1Cl)Cn1cnc2ccccc21 (centres undefined)	0.245*
COc1cc(C)c(S(=O)(=O)NCCc2c(C)[nH]c3ccc(C)cc23)cc1C	0.375*
Cc1ccc(C)c(Cc2c(C)nc3c(C(=O)NCC4CCCO4)cnn3c2C)c1 (centres undefined)	0.961
COc1ccccc1-c1csc(NC(=O)c2ccc(S(=O)(=O)N(C)c3ccccc3)cc2)n1	0.967
COc1ccc(-c2nnc(NC(=O)c3ccc(S(=O)(=O)N(C)Cc4ccccc4)cc3)o2)cc1	0.00785*
Cc1cc(N2CCCCC2)nc2ccc(NC(=O)C3CC3)cc12	1.12
COc1ccccc1Nc1cc(C(=O)NCCN2CCOCC2)c2ccccc2n1	1.1
NC(=O)CSc1nnc2c(n1)[nH]c1ccccc12	1.02
Cc1ccccc1-c1nc(CS(=O)(=O)CC(=O)N2CCCCC2)c(C)o1	0.993
CCOC(=O)CCCCC(=O)c1[nH]c(=O)[nH]c1CSc1nnc2c(n1)[nH]c1ccccc12	0.423*
COCCN(CCOC)S(=O)(=O)c1ccc(C(=O)Nc2nnc(-c3ccc(OC)cc3)o2)cc1	0.794
Cc1ccc(Cl)c(OCC(O)Cn2cnc3ccccc32)c1 (centres undefined)	0.675
CC1CCN(S(=O)(=O)c2ccc3ncn(CC(=O)NCCCN4CCOCC4)c(=O)c3c2)CC1	1.09
COCCNC(=O)CN1CCN(Cc2ccc(Cl)cc2)C1=O	0.867
SMILES	CBX7 inh
Cc1ccccc1NC(=O)c1cccc(S(=O)(=O)N2CCCCCC2)c1	1.01
Cc1nc2cc(NCc3ccc(C(C)C)cc3)ccc2n1C	0.7
CCCCn1cnc2cc(NCc3ccc(OCC)cc3)ccc21	0.775
COc1ccc(-c2nnc(NC(=O)c3ccc(OC)c(OC)c3)o2)cc1	0.0863*
CCOC(=O)C1CCN(c2c(NCc3ccc(F)cc3)c(=O)c2=O)CC1	0.906
CCOc1ccccc1C(=O)Nc1c(-c2ccc(OC)c(OC)c2)nc2cc(C)ccn12	1.06
O=C(CSc1nnc(-c2cccnc2)o1)Nc1ccc(Cl)c(Cl)c1	0.469*
Cn1cnc2cc(NCc3ccccc3Cl)ccc21	0.919
CCOc1ccc(C2C(C(=O)Nc3ccccn3)=C(C)NC3=C2C(=O)CCC3)cc1 (centres undefined)	1.02
CNS(=O)(=O)c1cc(-c2nnc(Nc3cccc(C(F)(F)F)c3)c3ccccc23)ccc1C	0.84
O=C(CN1C(=O)CSc2ccc(S(=O)(=O)N3CCCC3)cc21)NCc1cccnc1	1.09
CCOc1ccc2nc(C)cc(Nc3ccc(OC)cc3)c2c1	1.11
CCCCCNC(=O)c1ccc(Cl)c(NC2=NC3CS(=O)(=O)CC3S2)c1 (centres undefined)	1.11
COc1ccc2cc(CCNC(=O)C3CCCCC3)c(=O)[nH]c2c1	0.985
COc1cc(OC)cc(-c2nnc(NC(=O)c3ccc(S(=O)(=O)N4CCCC(C)C4)cc3)o2)c1 (centres undefined)	1.06
COc1ccc2cc(CCNC(=O)c3ccccc3C(F)(F)F)c(=O)[nH]c2c1	0.975
O=C(Nc1nnc(-c2ccc(Cl)s2)o1)c1ccc(S(=O)(=O)N2CCCC2)cc1	0.0464*
Cc1cccc(Nc2nc(-c3sc(N)nc3C)cs2)c1	0.483*
COc1ccc(N2CCN(c3oc(COc4ccc(F)cc4)nc3C#N)CC2)cc1	0.552
Cc1ccc2c(c1)N(CCC(=O)NCCCN1CCCC1=O)C(=O)CO2	1.01
COc1cc(OC)cc(-n2nc(C(=O)Nc3ccc(F)cc3)c3ccccc3c2=O)c1	0.995
CC1CCN(S(=O)(=O)c2ccc(C(=O)Nc3nnc(-c4cccs4)o3)cc2)CC1	0.85
COc1ccccc1-c1c(C)nn2c(N3CCN(c4cccc(C(F)(F)F)c4)CC3)cc(C)nc12	1.03
CCSc1nnc(NC(=O)CSc2nccn2-c2cccc(OC)c2)s1	1.27
COc1cc2c(C(=O)N(C)c3ccc(C(C)C)cc3)cn(C)c(=O)c2cc1OC	1.04
SMILES	CBX7 inh
COc1ccccc1NC(=O)CN1C(=O)CC(c2ccccc2)Sc2ccccc21 (centres undefined)	0.847
COC(=O)c1c(NC(=O)c2cc(Cl)ccc2OC)sc2c1CCC(C(C)(C)C)C2 (centres undefined)	1.02
COc1cccc(CNC(=O)CCc2cn(Cc3ccc(C)cc3)c3ccccc23)c1	0.881
CCOc1cc2c(cc1OCC)C(c1ccc(OC)c3ccccc13)NCC2 (centres undefined)	0.806
CCOC(=O)c1cnc2c(Cl)cccc2c1Nc1ccc(C)cc1	1.06
Cc1ccc(-c2nnc(Nc3cccc(O)c3)c3ccccc23)cc1S(N)(=O)=O	0.933
CCN(CC)S(=O)(=O)c1ccc(C(=O)Nc2nnc(C(C)C)s2)cc1	1.14
CCc1cc(-c2nc(-c3ccc(Cl)c(Cl)c3)cs2)ccn1	1.16
COc1ccc(NC(=O)c2c[nH]n3c(=O)cc(C4CCN(C(=O)OC(C)(C)C)CC4)nc23)cc1Cl	0.958
COc1ccc(-c2ccc(=O)n(CC(=O)NCc3cccc(Cl)c3)n2)cc1	0.983
CCCN1CCCc2cc(CN(C(=O)Nc3ccc(Cl)c(Cl)c3)C(C)CC)ccc21 (centres undefined)	0.587
CN(C)c1ccc(C2NC(C(=O)O)Cc3c2[nH]c2ccccc32)cc1 (centres undefined)	0.246*
CN(c1ccccc1)S(=O)(=O)c1ccc(C(=O)Nc2nnc(-c3cccs3)o2)cc1	0.983
COc1ccc(-c2nc(-c3ccc(C)cc3)[nH]c2-c2ccc(OC)cc2)cc1	0.698
Cc1ccc(C)c(CSc2nc3ccncc3n2CC(=O)Nc2ccc(Br)cc2F)c1	0.983
O=C(Nc1nnc(-c2ccccc2)o1)c1ccc(Br)cc1	0.268*
COc1ccc2c(c1)c(=O)c(S(=O)(=O)c1ccccc1)cn2Cc1ccccc1C	0.91
O=C(Nc1nnc(-c2ccc(Cl)s2)o1)c1ccc(S(=O)(=O)N2CCOCC2)cc1	0.00635*
Cc1cccc2nc(-c3ccccn3)c(Nc3ccccc3)n12	0.00532*
CCc1ccc(NC(=O)N(C2CCCCCC2)C2CCN(C(C)=O)CC2)cc1	1
Cc1ccc(-n2c(CCC(=O)O)ccc2-c2ccc(F)cc2)cc1C	1.02
